Source: PubChem BioAssay AID1159580 (chemical genetic matrix, 2015)
Several values for one entry are separate records, joined by “and”; a condition that tells them apart may be missing. Identical values can stand only once. The campaign covered roughly 5,500 compounds. About 2,000 (36%) were called active. Not shown: some 18% with an inconclusive outcome. Cut-off read from the data, not from the text of the source: active = normalized growth mostly below about 0.91 (no sharp cut-off); inconclusive = no clear call, values can overlap the other calls; inactive = mostly above about 0.92. The list shows a part of the results.

Assay: chemical genetic growth profiling, strain panel (AID 1159580);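 note: tested at 20 µM; growth read once vehicle control cultures reached saturation at 30 °C; 1 = growth at the plate median or of vehicle wells; lower values mean less growth of the strain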
Conditions: S. cerevisiae deletion strains, growth OD

Measured: normalized growth

O=C(O)/C=C/c1ccc(O)c(O)c1
inactive: locus YAL021C, strain ccr4, stronger effect = lower value 0.981 | locus YAL026C, strain drs2, stronger effect = lower value 1 | locus YAL030W, strain snc1, stronger effect = lower value 1 | locus YAL040C, strain CLN3, stronger effect = lower value 1.02 | locus YBL061C, strain skt5, stronger effect = lower value 0.996 | locus YBR009C, strain hhf1, stronger effect = lower value 0.995 | locus YBR021W, strain FUR4, stronger effect = lower value 1.01 | locus YBR023C, strain chs3, stronger effect = lower value 1 | locus YBR171W, strain sec66, stronger effect = lower value 1 | locus YBR229C, strain ROT2, stronger effect = lower value 1.01 | locus YBR231C, strain swc5, stronger effect = lower value 1 | locus YBR279W, strain paf1, stronger effect = lower value 0.995 | locus YCL011C, strain gbp2, stronger effect = lower value 1.01 | locus YCL016C, strain dcc1, stronger effect = lower value 1 | locus YCL029C, strain bik1, stronger effect = lower value 1.01 | locus YCL061C, strain MRC1 (second series), stronger effect = lower value 1.01 | locus YCL061C, strain MRC1, stronger effect = lower value 1 | locus YCL069W, strain vba3, stronger effect = lower value 1 | locus YCR088W, strain abp1, stronger effect = lower value 1 | locus YDL005C, strain med2, stronger effect = lower value 1 | locus YDL035C, strain GPR1, stronger effect = lower value 1.02 | locus YDL040C, strain nat1, stronger effect = lower value 1 | locus YDL074C, strain BRE1, stronger effect = lower value 1.05 | locus YDL101C, strain DUN1, stronger effect = lower value 1.01 | locus YDL134C, strain PPH21, stronger effect = lower value 1 | locus YDL185W, strain tfp1, stronger effect = lower value 1 | locus YDL192W, strain arf1, stronger effect = lower value 1 | locus YDR001C, strain nth1, stronger effect = lower value 1 | locus YDR069C, strain doa4, stronger effect = lower value 1.01 | locus YDR101C, strain arx1, stronger effect = lower value 1 | locus YDR137W, strain rgp1, stronger effect = lower value 0.998 | locus YDR150W, strain NUM1, stronger effect = lower value 1.01 | locus YDR159W, strain sac3, stronger effect = lower value 1 | locus YDR162C, strain NBP2, stronger effect = lower value 1 | locus YDR195W, strain ref2 0.977 | locus YDR297W, strain sur2, stronger effect = lower value 1.01 | locus YDR318W, strain mcm21, stronger effect = lower value 1 | locus YDR334W, strain swr1, stronger effect = lower value 0.993 | locus YDR335W, strain msn5, stronger effect = lower value 0.99 | locus YDR388W, stronger effect = lower value 1.01 | locus YDR392W, strain spt3, stronger effect = lower value 1.03 | locus YDR502C, strain sam2, stronger effect = lower value 0.996 | locus YEL003W, strain gim4, stronger effect = lower value 1.01 | locus YEL037C, strain rad23, stronger effect = lower value 0.991 | locus YEL061C, strain CIN8 (second series), stronger effect = lower value 1 | locus YEL061C, strain CIN8, stronger effect = lower value 1.01 | locus YER002W, strain NOP16, stronger effect = lower value 1.02 | locus YER015W, strain faa2, stronger effect = lower value 1 | locus YER016W, strain bim1, stronger effect = lower value 1.01 | locus YER110C, stronger effect = lower value 1.02 | locus YER111C, strain swi4, stronger effect = lower value 0.981 | locus YER155C, strain BEM2 (second series), stronger effect = lower value 1.03 | locus YER155C, strain BEM2, stronger effect = lower value 1 | locus YER167W, strain BCK2, stronger effect = lower value 1.02 | locus YFR010W, strain ubp6, stronger effect = lower value 1 | locus YGL078C, strain dbp3, stronger effect = lower value 0.997 | locus YGL086W, strain mad1, stronger effect = lower value 1.03 | locus YGL167C, strain pmr1, stronger effect = lower value 1 | locus YGL173C, strain kem1, stronger effect = lower value 1 | locus YGL227W, strain vid30, stronger effect = lower value 1.01 | locus YGL240W, strain doc1, stronger effect = lower value 1 | locus YGL248W, strain PDE1, stronger effect = lower value 0.999 | locus YGL253W, strain hxk2, stronger effect = lower value 1 | locus YGR078C, strain PAC10, stronger effect = lower value 1 | locus YGR135W, strain pre9, stronger effect = lower value 1.01 | locus YGR229C, strain SMI1, stronger effect = lower value 1.01 and 1.04 | locus YGR252W, strain gcn5, stronger effect = lower value 0.981 | locus YHR013C, strain ard1, stronger effect = lower value 0.993 | locus YHR027C, strain rpn1, stronger effect = lower value 0.992 | locus YHR030C, strain SLT2, stronger effect = lower value 1.01 | locus YHR079C, strain IRE1 (second series), stronger effect = lower value 1.03 | locus YHR079C, strain IRE1, stronger effect = lower value 0.993 | locus YHR094C, strain hxt1, stronger effect = lower value 1.01 | locus YHR129C, strain ARP1, stronger effect = lower value 1.02 | locus YHR142W, strain chs7, stronger effect = lower value 1.01 | locus YHR200W, strain rpn10, stronger effect = lower value 1.03 | locus YIL066C, strain RNR3, stronger effect = lower value 1.01 | locus YIL073C, strain SPO22, stronger effect = lower value 1.04 | locus YIL125W, strain kgd1, stronger effect = lower value 1.01 | locus YIR030C, strain dcg1, stronger effect = lower value 1 | locus YJL092W, strain hpr5, stronger effect = lower value 1 | locus YJL095W, strain BCK1 (second series), stronger effect = lower value 0.994 | locus YJL095W, strain BCK1, stronger effect = lower value 0.996 and 1.01 | locus YJL115W, strain asf1, stronger effect = lower value 0.991 | locus YJL129C, strain trk1, stronger effect = lower value 1 | locus YJL134W, strain LCB3, stronger effect = lower value 1.01 | locus YJL154C, strain vps35, stronger effect = lower value 0.999 | locus YJL164C, strain tpk1, stronger effect = lower value 1.01 | locus YJL166W, strain qcr8, stronger effect = lower value 1 | locus YJL168C, strain set2, stronger effect = lower value 1 | locus YJL187C, strain SWE1 (second series), stronger effect = lower value 1 | locus YJL187C, strain SWE1, stronger effect = lower value 0.998
